Measurements published in PubChem BioAssay AID652057 (Broad Institute, 2013).
In all, about 1,400 compounds went through this assay and about 1,000 (71%) were called active. No rule for the calls is given here. The set was probably picked from earlier hits. These entries were drawn from the full list. Potency and affinity values are given separately.

Assay: inhibitors of HIV Env-driven cell fusion, dose response, cherry-pick (AID 652057)
Conditions: HeLa-JRFL Env/CEM21 cell fusion, luciferase; series mostly up to 35 µM; activity change, negative = inhibition: at the top concentration

Activity change, negative = inhibition, inactive:
COc1ccc(N2CCN(C(=O)C3CCC(Cn4c(=S)[nH]c5ccccc5c4=O)CC3)CC2)cc1 (stereo unspecified) -2.4%, C[C@@H]1CN([C@H](C)CO)S(=O)(=O)c2ccc(C#Cc3cccc(F)c3)cc2O[C@@H]1CN(C)C(=O)CN1CCOCC1 -5.15%, Cc1[nH]c2ccccc2c1/C=N\NC(=O)c1ccccc1Cl 12.4%, CCn1c(/C=C/N(C)c2ccccc2)[n+](CC)c2ccc(Cl)cc21 -4.27%, O=C(C[C@H]1C[C@H]2c3cc(NC(=O)C4CCC4)ccc3O[C@H]2[C@H](CO)O1)NCc1ccc2c(c1)OCO2 -8.88%, Cc1nc2ccccc2c2oc(C(=O)NCc3ccc4c(c3)OCO4)cc12 14.1%, O=C(Nc1cc2c3c(c1)CC(=O)N3CCC2)c1ccc(Cl)cc1 36.2%, COC(=O)[C@]12CCCCC=C1N(Cc1ccco1)C(=O)[C@H](CC(=O)NCCc1ccccc1OC)C2 -2.88%, Cc1nn(C)c(Cl)c1NC(=O)OCc1ccc(Cl)cc1Cl 11.7%, COc1ccc(CCNC(=O)COC(=O)c2cccn2C)cc1 -14%, O=C(Nc1cccn(Cc2c(Cl)cccc2Cl)c1=O)c1ccc(Cl)cc1 33.5%, O=C(c1ccccc1F)N1CCN(Cc2cccc(Cl)c2)CC1 -4.77%, COc1ccccc1S(=O)(=O)Cc1ccc(C(=O)N2CCN(c3cccc(Cl)c3)CC2)o1 29.9%, CNC[C@H]1Oc2c(NC(=O)Nc3ccc4c(c3)OCO4)cccc2C(=O)N([C@H](C)CO)C[C@@H]1C 1.72%, Cc1ccc(NC(=O)c2ccc(OCC3CCCO3)cc2)cc1Cl (stereo unspecified) 107%, O=C(COc1ccc(-n2cnnn2)cc1)Nc1ccc(F)c(F)c1 -25.8%, COC(=O)[C@H](Cc1ccccc1)NC(=O)Cn1cnc(C(=O)Nc2ccc(C)c(C)c2)n1 4.14%, Cn1c(CN2CCCCC2)nc2cc(NC(=O)c3ccc(Cl)cc3)ccc21 8.53%, CCOc1ccc(-c2cc(CCCC(=O)Nc3cccc(OC)c3)no2)cc1 -22.4%, O=C(Cc1ccc(Cl)cc1Cl)Nc1ccncc1 -15.4%, C[C@@H]1CN([C@@H](C)CO)C(=O)c2cc(NS(=O)(=O)c3ccccc3)ccc2O[C@H]1CN(C)Cc1ccc(Oc2ccccc2)cc1 -26.4%, Cc1onc(-c2ccccc2)c1C(=O)NC(=S)NNC(=O)c1ccc(O)cc1 -13.1%, Cc1onc(-c2ccccc2)c1C(=O)Nc1ccc(Br)cc1Cl 13.9%, O=C(C[C@@H]1C[C@@H]2c3cc(NC(=O)C4CCC4)ccc3O[C@@H]2[C@@H](CO)O1)NCC(F)(F)F 13%, Cc1ccc(S(=O)(=O)N(C)c2ccc(C(=O)N3CCN(Cc4ccc5c(c4)OCO5)CC3)cc2)cc1 -15.9%, c1ccc2c(c1)OCC(CNc1ncnc3nc[nH]c13)O2 (stereo unspecified) -65.2%, Cc1nc2sc(C(c3ccco3)N3CCC(Cc4ccccc4)CC3)c(O)n2n1 (stereo unspecified) 11.1%, Cc1cc(C)c(CN2CCN(C(=O)Cn3cnc4c(NCc5ccccc5)ncnc43)CC2)c(C)c1 -26.3%, N#Cc1c(NCc2ccccc2)ccnc1NCc1cccnc1 -29.1%, C[C@@H]1CN([C@@H](C)CO)C(=O)c2cc(C3=CCCC3)cnc2O[C@@H]1CN(C)Cc1ccc(C(=O)O)cc1 -5.8%, C[C@H]1CN([C@@H](C)CO)C(=O)c2cccc(NC(=O)Nc3ccc(C(F)(F)F)cc3)c2O[C@H]1CN(C)S(=O)(=O)c1ccccc1 -3.18%, Cc1cc(C(=O)NC2CCCc3c2cnn3-c2ccc(C(C)(C)C)cc2)nn1C (stereo unspecified) -25.5%, c1coc(CNc2c3c(nc4ccccc24)CCC3)c1 -14.9%, C[C@H](CO)N1C[C@H](C)[C@@H](CN(C)S(=O)(=O)c2ccc(F)cc2)Oc2ccc(NS(=O)(=O)c3cn(C)cn3)cc2CC1=O -5.55%, O=C(c1cc(COc2cccc(C(F)(F)F)c2)on1)N1CCC(c2ccncc2)CC1 -27.1%, CCC(=O)N(C)C(c1ccccc1Cl)c1nnnn1-c1c(C)cccc1C (stereo unspecified) 4.37%, O=C(c1ccc(S(=O)(=O)Nc2ccc(F)cc2)cc1)N1CCN(C(=O)c2ccco2)CC1 -4.91%, Cc1cc(C)nc(/N=C(\N)Nc2ccc(CC(=O)OC(C)C)cc2)n1 -17.8%, O=C(Nc1ccc(CN2CCOCC2)cc1)c1ccc(-c2cccc(Cl)c2)o1 5.42%, C#CCn1c(=O)c2c(ncn2C)n(C)c1=O 7.39%, COCC(=O)Nc1ccc2c(c1)C(=O)N(C)[C@H]1CC[C@H](CC(=O)NC3CCCC3)O[C@H]1CO2 36.4%, CCNC(=O)C[C@H]1CC[C@@H]2[C@@H](COc3ccc(NC(=O)Cc4cccs4)cc3C(=O)N2C)O1 11.1%, CCNC(=O)C[C@@H]1CC[C@@H]2[C@@H](COc3ccc(NC(=O)Cc4cccs4)cc3C(=O)N2C)O1 3.59%, CN1C(=O)c2cc(NC(=O)NC3CCCC3)ccc2OC[C@@H]2O[C@H](CC(=O)NC3CCC3)CC[C@@H]21 25.5%, Cc1nn(C)cc1NC(=O)C[C@H]1CC[C@@H]2[C@@H](COc3ccc(NC(=O)C4CCC4)cc3C(=O)N2C)O1 -19.4%, CCNC(=O)Nc1ccc2c(c1)C(=O)N(C)[C@@H]1CC[C@@H](CC(=O)NCC3CCCCC3)O[C@@H]1CO2 17.7%, COc1ccc(OC)c(NC(=O)COc2ccc3c(c2)CCC3)c1 -12.7%, Cc1ccc(S(=O)(=O)N(C)C[C@@H]2Oc3ccc(NS(=O)(=O)c4ccc(Cl)cc4)cc3C(=O)N([C@@H](C)CO)C[C@H]2C)cc1 24.5%, Cc1ccc(S(=O)(=O)Nc2ccc3c(c2)C(=O)N([C@H](C)CO)C[C@@H](C)[C@H](CN(C)S(=O)(=O)c2ccc(F)cc2)O3)cc1 5.5%, CCNC1CCC(Nc2ccnc3cc(Cl)ccc23)CC1 (stereo unspecified) 60.5%, CC(=O)Nc1ccc(C(=O)OCC(=O)NC(=O)NCc2ccccc2)cc1 52.2%, COc1ccc(NS(=O)(=O)c2cccc(C(=O)NNC(=O)CNC(=O)c3ccc(C)cc3)c2)cc1 -10.4%, Cc1ccc(-n2nnnc2SCn2nnc3ccccc3c2=O)c(C)c1 3.87%, COc1ccccc1CN(C)C(=O)CN1CCN(C(=O)c2cccs2)CC1 -2.17%, C[C@@H]1CN([C@@H](C)CO)S(=O)(=O)c2ccc(-c3ccc(F)cc3)cc2O[C@H]1CN(C)C(=O)C1CCCCC1 -71.4%, CC(=O)OC1c2ccccc2C(=O)N1c1ccccc1C (stereo unspecified) 16.1%
